{"source": "PubChem BioAssay AID1698", "about": "(The Scripps Research Institute Molecular Screening Center, 2009)", "biological_target": "Neuropeptide Y receptor type 2 (Homo sapiens) (UniProt P49146)", "sequence (P49146 whole entry, looked up)": "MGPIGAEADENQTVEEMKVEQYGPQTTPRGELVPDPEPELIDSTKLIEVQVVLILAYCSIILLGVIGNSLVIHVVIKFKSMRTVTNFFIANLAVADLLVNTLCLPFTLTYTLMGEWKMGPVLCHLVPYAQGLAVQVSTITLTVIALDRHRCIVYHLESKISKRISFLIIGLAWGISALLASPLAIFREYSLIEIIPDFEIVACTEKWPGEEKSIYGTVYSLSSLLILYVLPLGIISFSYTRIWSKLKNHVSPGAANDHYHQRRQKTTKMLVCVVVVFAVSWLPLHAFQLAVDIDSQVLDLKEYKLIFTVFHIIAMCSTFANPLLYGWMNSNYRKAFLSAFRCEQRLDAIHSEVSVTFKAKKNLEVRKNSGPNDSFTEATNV", "assay": "human Y2 receptor agonism – cell-based, fluorescence, counter-screen for NPY-Y1 potentiator project (AID 1698);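 also: 0% = DMSO with isoproterenol and 100% = 40 nM NPY maximal response; agonism lowers cAMP so well fluorescence drops in active wells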", "settings": "HEK293 Y2-CNGC, membrane potential fluorescence, agonist mode; at 3.6 µM; hits give high values", "note": "This is one part of the list. Activity calls are given as the source filed them.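 The calls were made as follows: active = activation above the solvent-only control wells' mean plus 3 SD (cut at about 11% in these data); inactive = the rest.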"}
{"smiles": "O=C1/C(=C/c2coc3ccc(O)cc3c2=O)SC(=S)N1c1ccccc1", "values": [{"measurement": "activation", "result": "15.2% (active)"}]}
{"smiles": "CSc1nc(-c2ccco2)nn1C(=O)c1ccccc1Cl", "values": [{"measurement": "activation", "result": "26% (active)"}]}
{"smiles": "N#Cc1ccc(C(=O)Nc2nc(-c3cccs3)c(C(=O)C(F)(F)F)s2)cc1", "values": [{"measurement": "activation", "result": "0.24% (inactive)"}]}
{"smiles": "COC(=O)c1ccc(NC(=O)CN(c2ccc(C)cc2)S(=O)(=O)c2c(C)n[nH]c2C)cc1", "values": [{"measurement": "activation", "result": "47% (active)"}]}
{"smiles": "CN1C(=O)c2ccccc2C(C(=O)NCCCN2CCCC2)C1c1c[nH]c2ccccc12", "note": "(stereo unspecified)", "values": [{"measurement": "activation", "result": "-0.28% (inactive)"}]}
{"smiles": "COC(=O)c1sc(-c2ccc(C(C)(C)C)cc2)cc1NC(=O)/C=C/C(=O)O", "values": [{"measurement": "activation", "result": "22.8% (active)"}]}
{"smiles": "Cc1cccc(OCC(O)CN2CCN(CCN3C(=O)c4cccc5cccc(c45)C3=O)CC2)c1C", "note": "(stereo unspecified)", "values": [{"measurement": "activation", "result": "63% (active)"}]}
{"smiles": "O=C(c1cccs1)N1CCN(C(=O)N2CCOCC2)CC1", "values": [{"measurement": "activation", "result": "-9.63% (inactive)"}]}
{"smiles": "CC(=O)c1ccc(NC(=O)C2CC(=O)Nc3nc4ccccc4n32)cc1", "note": "(stereo unspecified)", "values": [{"measurement": "activation", "result": "34.2% (active)"}]}
{"smiles": "CCn1c2ccccc2c2cc(NC(=O)Nc3ccc([N+](=O)[O-])cc3C)ccc21", "values": [{"measurement": "activation", "result": "23.4% (active)"}]}
{"smiles": "Cc1ccccc1NCC(=O)N/N=C\\c1ccc([N+](=O)[O-])s1", "values": [{"measurement": "activation", "result": "39.5% (active)"}]}
{"smiles": "COCCn1nnnc1C(c1ccccc1Cl)N1CCN(c2ccccc2OC)CC1", "note": "(stereo unspecified)", "values": [{"measurement": "activation", "result": "6.66% (inactive)"}]}
{"smiles": "O=C(Nc1ccc2c(c1)CCC2)c1cccc(S(=O)(=O)Nc2ccccc2Cl)c1", "values": [{"measurement": "activation", "result": "10.3% (active)"}]}
{"smiles": "O=[N+]([O-])c1cc(Cl)cc(/C=N/NC(=S)Nc2cc(S(=O)(=O)N3CCOCC3)ccc2Cl)c1O", "values": [{"measurement": "activation", "result": "63.2% (active)"}]}
{"smiles": "O=C(Nc1ccccc1C(F)(F)F)c1cc(-c2ccc(O)cc2)on1", "values": [{"measurement": "activation", "result": "-2.58% (inactive)"}]}
{"smiles": "CC1=C/C(=N\\OS(=O)(=O)c2ccccc2)C=CC1=O", "values": [{"measurement": "activation", "result": "26.8% (active)"}]}
